HTR5A ag = HTR5A agonism, opioid heterodimer counter-screen; P47898; HTR5A agonist assay, luminescence, cell-based; activation, % at 9.3 µM; 340,000 tested, 0.61% active; in the data active means activation mostly above about 9.5%, no sharp cut-off; inactive means mostly below about 7.6%;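 further: 0% = cells with vehicle only and 100% = reference agonist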
MOR-DOR ag = agonists of human mu-delta opioid receptor heterodimerization | P35372+P41143 | activation, % at 9.3 µM | cells, OPRM1-OPRD1 heterodimerization, luminescence | 340,000 tested, 0.3% active | AID 504326; in the data active means activation above about 18%;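 further: 0% = vehicle-treated cells and 100% = reference agonist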
Target sequence (P35372 whole entry, looked up): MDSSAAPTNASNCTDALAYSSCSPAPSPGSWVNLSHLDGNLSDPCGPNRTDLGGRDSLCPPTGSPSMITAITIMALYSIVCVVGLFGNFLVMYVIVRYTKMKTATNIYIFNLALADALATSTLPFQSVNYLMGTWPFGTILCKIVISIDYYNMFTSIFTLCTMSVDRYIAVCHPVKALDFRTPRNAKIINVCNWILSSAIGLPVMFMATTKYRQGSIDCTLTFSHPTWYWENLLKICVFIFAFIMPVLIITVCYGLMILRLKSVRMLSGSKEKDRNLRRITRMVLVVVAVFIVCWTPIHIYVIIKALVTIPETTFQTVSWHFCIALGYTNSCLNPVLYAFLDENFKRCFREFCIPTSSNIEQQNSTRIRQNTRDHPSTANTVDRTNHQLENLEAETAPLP
Target sequence (P41143 whole entry, looked up): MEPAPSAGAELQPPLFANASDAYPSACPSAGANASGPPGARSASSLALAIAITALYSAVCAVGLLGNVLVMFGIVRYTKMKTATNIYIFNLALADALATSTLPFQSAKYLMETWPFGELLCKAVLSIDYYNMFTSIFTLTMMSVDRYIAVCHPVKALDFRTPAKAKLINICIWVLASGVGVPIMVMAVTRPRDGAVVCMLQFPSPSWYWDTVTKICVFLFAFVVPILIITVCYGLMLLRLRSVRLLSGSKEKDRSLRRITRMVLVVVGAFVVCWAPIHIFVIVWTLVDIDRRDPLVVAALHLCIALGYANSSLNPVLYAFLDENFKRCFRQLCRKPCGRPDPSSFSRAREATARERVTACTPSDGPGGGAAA
HTR5A inv ctr = counter-screen for OPRM1-OPRD1 inverse agonists: human HTR5A inverse agonism; P47898; HTR5A cell line, luminescence; inhibition, % at 9.3 µM; 340,000 tested, 0.083% active; in the data active means inhibition mostly above about 23%, no sharp cut-off; inactive means mostly below about 18%;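 further: 0% = cells with DMSO and 100% = no-cell wells with DMSO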
NALP1 yeast inh = blocks the NALP1 inflammasome reconstituted in yeast; 280,000 tested, 0.61% active; AID 2071; S. cerevisiae NALP1/ASC/caspase-1 growth, X-gal OD620, 72 h; inhibition, % at 10 µM; in the data active means inhibition mostly above about 24%, no sharp cut-off; inactive means mostly below about 32%
OPRM1-OPRD1 inv = inverse agonist of human OPRM1-OPRD1 heterodimerization. inhibition, % at 9.3 µM. 340,000 tested, 0.21% active. cell-based MOR-DOR heterodimer luminescence, inverse agonism; in the data active means inhibition above about 22%, passing the limit was not always enough;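 further: 0% = cells with DMSO and 100% = wells without cells with DMSO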
PolyA inhibitor = blocks polyadenylation in yeast reporter cells. S. cerevisiae SKY197-pL101 polyadenylation reporter, beta-gal luminescence; efflux-impaired pdr1/pdr3 knockout yeast; score 100 = 6 SD above DMSO. activity score, % at 12 µM. 300,000 tested, 0.02% active. AID 1875;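 active means lowest replicate activity score at least 50, where 100 means six control SD above control mean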;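 further: yeast exposed to compound for 9 h at 30 °C; higher score means more reporter readthrough which indicates perturbed polyadenylation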
Starred values were filed as active, the others as inactive. An excerpt weighted towards active compounds, which were near 1.6% of everything screened.

What do the screens show for `CCCCn1c(NC(=O)c2ccc(Br)o2)c(C(=O)OCC)c2nc3ccccc3nc21`?
HTR5A ag: -5; MOR-DOR ag: -11; HTR5A inv ctr: 12; NALP1 yeast inh: 39; OPRM1-OPRD1 inv: 55*

How did C[C@@H]1CC[C@@]2(NC1)O[C@H]1C[C@H]3[C@@H]4CC=C5C[C@@H](O)CC[C@]5(C)[C@H]4CC[C@]3(C)[C@H]1[C@@H]2C do in these assays?
HTR5A ag: 4; MOR-DOR ag: -1; HTR5A inv ctr: -15; NALP1 yeast inh: 36*; OPRM1-OPRD1 inv: 3; PolyA inhibitor: -22

Results for O=c1c2ccccc2[nH]c(=S)n1-c1ccc(Br)cc1 ?
HTR5A ag: 3; MOR-DOR ag: -1; HTR5A inv ctr: -9; NALP1 yeast inh: 33*; OPRM1-OPRD1 inv: 7; PolyA inhibitor: -27

How did CCCCn1c(N)c(C(=O)NCCN2CCOCC2)c2nc3ccccc3nc21 do in these assays?
HTR5A ag: 0; MOR-DOR ag: -3; HTR5A inv ctr: -1; NALP1 yeast inh: 22; OPRM1-OPRD1 inv: 15; PolyA inhibitor: -1

How did CN1CCc2cccc(Cl)c2CC1 do in these assays?
HTR5A ag: 21; MOR-DOR ag: -1; HTR5A inv ctr: -77; OPRM1-OPRD1 inv: 7

How did Cc1oc(-c2ccccc2Cl)nc1CN1C(=O)CN=C(c2ccccc2)c2ccccc21 do in these assays?
HTR5A ag: 0; MOR-DOR ag: 2; HTR5A inv ctr: 0; NALP1 yeast inh: 28; OPRM1-OPRD1 inv: -11; PolyA inhibitor: -4

Results for CC(C)c1ccc(C2NCc3ccccc3-n3cccc32)cc1 (stereo not drawn) ?
HTR5A ag: 2; MOR-DOR ag: 5; HTR5A inv ctr: -6; NALP1 yeast inh: 38*; OPRM1-OPRD1 inv: -26; PolyA inhibitor: 7

How did Cn1c(O)c(/C=N/N2CCOCC2)c(=O)n(-c2ccccc2)c1=S do in these assays?
HTR5A ag: 6; MOR-DOR ag: -1; HTR5A inv ctr: -16; NALP1 yeast inh: 37*; OPRM1-OPRD1 inv: 3; PolyA inhibitor: 14

Results for CN(C)[C@@H]1C(=O)C(C(N)=O)=C(O)[C@@]2(O)C(=O)C3=C(O)c4c(O)ccc(Cl)c4[C@@](C)(O)C3C[C@@H]12 (stereo partly drawn) ?
HTR5A ag: 0; MOR-DOR ag: 0; HTR5A inv ctr: 1; NALP1 yeast inh: 132*; OPRM1-OPRD1 inv: 0

What do the screens show for `Cn1ncnc2c(=O)n(C)c(=O)nc1-2`?
HTR5A ag: 20*; MOR-DOR ag: 31*; HTR5A inv ctr: -3; NALP1 yeast inh: 14; OPRM1-OPRD1 inv: -143; PolyA inhibitor: 10

Results for c1ccc2c(c1)[nH]c1cnccc12 ?
HTR5A ag: 4; MOR-DOR ag: 0; HTR5A inv ctr: 13; NALP1 yeast inh: 32; OPRM1-OPRD1 inv: -1; PolyA inhibitor: -21

What do the screens show for `CC(C)CN1CCN(Cc2ccc(C(F)(F)F)cc2)CC1CCO` (stereo not drawn)?
HTR5A ag: -7; MOR-DOR ag: -1; HTR5A inv ctr: 1; NALP1 yeast inh: 10; OPRM1-OPRD1 inv: 5; PolyA inhibitor: 7

What do the screens show for `CCOC(=O)C1=C(C)OC(N)=C(C(=O)OCC)[C@@]12C(=O)N(CC(N)=O)c1ccccc12`?
HTR5A ag: -1; MOR-DOR ag: 3; HTR5A inv ctr: 3; NALP1 yeast inh: 4; OPRM1-OPRD1 inv: -18; PolyA inhibitor: 4

Results for O=c1c(/C=N/N2CCOCC2)c(O)n(-c2ccccc2)c(=S)n1-c1ccccc1 ?
HTR5A ag: -1; MOR-DOR ag: -3; HTR5A inv ctr: 10; NALP1 yeast inh: 6; OPRM1-OPRD1 inv: 13; PolyA inhibitor: 21

What do the screens show for `CN1C2CCC1/C(=C/c1ccccn1)C(=O)/C2=C\c1ccccn1`?
HTR5A ag: -7; MOR-DOR ag: -5; HTR5A inv ctr: -2; NALP1 yeast inh: 101*; OPRM1-OPRD1 inv: 27

Results for CC(C)C12CN3CCN(CC(C3)/C1=N\O)C2 ?
HTR5A ag: 12*; MOR-DOR ag: -2; HTR5A inv ctr: -12; NALP1 yeast inh: -26; OPRM1-OPRD1 inv: 13; PolyA inhibitor: 7

How did CCOC(=O)C1=C(N)OC2=C(C(=O)CCC2)[C@]12C(=O)N(CC(N)=O)c1ccccc12 do in these assays?
HTR5A ag: 2; MOR-DOR ag: 3; HTR5A inv ctr: -25; NALP1 yeast inh: 36*; OPRM1-OPRD1 inv: -14; PolyA inhibitor: 7

How did Cc1c2ccncc2c(C)c2c1[nH]c1ccccc12 do in these assays?
HTR5A ag: 2; MOR-DOR ag: -1; HTR5A inv ctr: -40; NALP1 yeast inh: 95*; OPRM1-OPRD1 inv: 6; PolyA inhibitor: 9

What do the screens show for `O=c1[nH]c(=S)n(Cc2ccc(F)cc2)c(O)c1/C=N/N1CCCCCC1`?
HTR5A ag: 3; MOR-DOR ag: 0; HTR5A inv ctr: 11; NALP1 yeast inh: 46*; OPRM1-OPRD1 inv: 2; PolyA inhibitor: 6

How did CC(C)(C)C(=O)O[C@H]1CC[C@@]2(C)C(=CC(=O)C3C2CC[C@]2(C)C(=O)CCC32)C1 (stereo partly drawn) do in these assays?
HTR5A ag: 0; MOR-DOR ag: -1; HTR5A inv ctr: -1; OPRM1-OPRD1 inv: 4

How did COC(=O)C1=C(C(=O)OC)C2OC1c1cc3ccccc3cc12 do in these assays?
HTR5A ag: 2; MOR-DOR ag: -6; HTR5A inv ctr: -9; OPRM1-OPRD1 inv: 26

Results for O=c1c2cc(Br)ccc2[nH]c(=S)n1-c1ccccc1 ?
HTR5A ag: 5; MOR-DOR ag: -2; HTR5A inv ctr: 0; NALP1 yeast inh: -4; OPRM1-OPRD1 inv: 8; PolyA inhibitor: -15

How did O=C(c1cn(Cc2ccccc2)c2ccccc12)C1CC1 do in these assays?
HTR5A ag: 11*; MOR-DOR ag: 1; HTR5A inv ctr: -28; NALP1 yeast inh: -2; OPRM1-OPRD1 inv: -6; PolyA inhibitor: -6

Results for O=c1[nH]c(=S)n(Cc2ccc(F)cc2)c(O)c1C=NCc1ccc2c(c1)OCO2 ?
HTR5A ag: 3; MOR-DOR ag: -1; HTR5A inv ctr: -2; OPRM1-OPRD1 inv: 3; PolyA inhibitor: 0

What do the screens show for `CC(=O)O[C@H]1CC[C@@]2(C)C(=CC(=O)C3C2CC[C@@]2(C)C3C[C@H](OC(C)=O)[C@@H]2OC(C)=O)C1` (stereo partly drawn)?
HTR5A ag: 9.0*; MOR-DOR ag: -1; HTR5A inv ctr: -35; OPRM1-OPRD1 inv: 7

Results for COP(=S)(OC)c1c(C)nn(CCC#N)c1NC(=O)c1ccc(Cl)cc1 ?
HTR5A ag: 4; MOR-DOR ag: 1; HTR5A inv ctr: -11; NALP1 yeast inh: 22; OPRM1-OPRD1 inv: -9; PolyA inhibitor: -3

Results for CC1=C(O)C(=O)C=C2C1=CC=C1C2(C)CCC2(C)C3CC(C)(C(=O)O)CCC3(C)CCC12C (stereo not drawn) ?
HTR5A ag: -2; MOR-DOR ag: 3; HTR5A inv ctr: 6; OPRM1-OPRD1 inv: -17

How did CC(C)CC12CN3CCN(CC(C3)/C1=N/O)C2 do in these assays?
HTR5A ag: -4; MOR-DOR ag: -2; HTR5A inv ctr: 10; OPRM1-OPRD1 inv: 12; PolyA inhibitor: -5

High-throughput results (PubChem BioAssay)
